KB-V1 MDR tox: kills drug-selected multidrug resistant KB-V1 cells | KB-V1 MDR cells viability, CellTiter-Glo, 72 h | Potency, µM (top dose mostly 46.1 µM), hits mostly cytotoxic | actives 3.4% (n = 400,000) | AID 1347076; note: nearly all actives have a fitted effect of over 60% in size
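Drug-selected KB-V1 cells, grown in DMEM lacking phenol red with 10% FBS, receive compound titrations; after three days at 37 degrees C, surviving cell ATP is quantified by CellTiter-Glo luminescence and responses normalized and curve-fitted.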
KB-3-1 tox: KB-3-1 parental cell cytotoxicity | AID 1347075 | KB-3-1 viability, CellTiter-Glo ATP luminescence, 72 h | actives 1.4% (n = 400,000) | Potency, µM (doses to about 46.1 µM), hits mostly cytotoxic; note: nearly all actives have a fitted effect of over 60% in size
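Multi-concentration cytotoxicity screen in KB-3-1 cells grown in DMEM lacking phenol red with 10% FBS. After 72 h at 37 °C with compound, ATP-dependent luminescence was recorded.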
HT1080 IDH1KD tx: kills HT-1080 cells with IDH1 knockdown | HT-1080 IDH1 knockdown viability, ATP luminescence, 48 h | actives 2% (n = 360,000) | Potency, µM (doses to about 46.1 µM), actives largely listed as cytotoxic
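HT-1080-IDH1KD cells (IDH1 knocked down), 750/well in RPMI with 5% FBS, treated with compound 48 h at 37 degrees C. Viability by CellTiter-Glo luminescence, normalised to DMSO and no-cell wells; concentration-response curves classed.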
HT1080NT lethal: kills 2HG-producing HT-1080-NT fibrosarcoma cells. HT-1080-NT fibrosarcoma viability, CellTiter-Glo ATP luminescence, 48 h. Potency, µM (series often up to 46.1 µM), usual class: cytotoxic. actives 1.6% (n = 360,000). AID 686970;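 note: NT is the 2HG producing partner of a matched IDH1 knockdown line; nearly all actives have a fitted effect of over 55% in size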
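Read-out is CellTiter-Glo luminescence after 10 minutes at room temperature, following 48 hours' compound treatment of HT-1080-NT cells (750 cells/well, RPMI, 5% FBS, 37 degrees C).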
S2 tox: viability counter-screen for ATXN expression inhibitors | Potency, µM (series often up to 56.7 µM), hits mostly cytotoxic | actives 0.49% (n = 400,000) | S2 cells (HEK-293 line with an ATXN2-luciferase reporter) viability, CellTiter-Fluor protease fluorescence, 24 h; note: nearly all actives have a fitted effect of over 40% in size
ATXN2 expr inh: reduces ATXN2 reporter expression in HEK-293 cells; HEK-293 ATXN2-luciferase reporter, luminescence, 24 h; Potency, µM (titrated, usually from 57 µM), most hits filed as inhibitors; actives 0.72% (n = 360,000); AID 1745845; note: nearly all actives have a fitted effect of over 55% in size
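ATXN2-luciferase reporter cells (luciferase flanked by upstream and downstream ATXN2 gene portions) were treated 24 h at 37 °C with compounds at up to 57 uM. SteadyGlo luminescence gave expression; GF-AFC fluorescence gave viability.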
A number is an active result; . = inactive; ? = inconclusive; / = no result shown; [ ] = another dose, or the depositor's remark. In the library only some 6.2% were active in any assay of this set; here they are far more common. Calls come from the whole dose curve; as a rule, active = well fitted curve in the direction sought with a large enough effect; inconclusive = small, poorly fitted or top-dose-only effect, or another doubt; inactive = no such curve, though single readings can be large; an effect the other way counts as inactive or inconclusive.

SMILES	KB-V1 MDR tox	KB-3-1 tox	HT1080 IDH1KD tx	HT1080NT lethal	S2 tox	ATXN2 expr inh
Cc1ccc2onc(CC(=O)N3CCN(c4cccc(Cl)c4)CC3)c2c1	.	.	/	/	.	.
CCOC(=O)C1CCN(Cc2ccc(OC)c(C)c2OC)CC1	?	.	.	.	.	.
Cc1cccc(C)c1N(CCCc1cccnc1)C(=O)C(C)N (configuration not stated)	/	/	/	/	.	/
COc1ccc(Cn2ccc3nc(C)c(C(=O)Nc4cc(OC)c(OC)c(OC)c4)cc3c2=O)cc1	.	.	/	/	.	.
CCc1nn2c(=O)cc(COC(=O)COc3ccc(OC)cc3)nc2s1	?	.	/	/	.	.
COc1ccc(C(=O)N2c3ccccc3C=CC2C#N)cc1 (configuration not stated)	.	.	.	.	.	.[11.3 µM]
COc1ccc(NC(=O)/C(Cl)=C(/Cl)S(=O)Cc2ccccc2)cn1 (configuration not stated)	8.2µM	5.8µM	1.5µM	5.8µM	4.5µM	2.8µM
COc1ccc(-c2nnc(NC(=O)c3ccc(S(=O)(=O)N(C)CC4CCCO4)cc3)o2)c(OC)c1 (configuration not stated)	5.8µM	.	.	.	?	.
Cc1ccc(NC(=O)c2ccc(NC(=O)CCS(=O)(=O)c3cccs3)cc2)cc1F	.	.	/	/	?	?
FC(F)(F)c1cnc(N2CCCN(C(=S)Nc3ccccc3)CC2)c(Cl)c1	?	.	23.1µM	?	.	?
O=C(Nc1cccc(Cl)c1)c1c(NC(=O)C(F)(F)F)sc2c1CCCC2	11.6µM	?	/	/	?	.
Cc1csc(NC(=O)C2CCN(S(=O)(=O)c3ccccc3F)CC2)n1	14.6µM	.	.	.	.	.
CCc1cccc(C)c1NC(=O)CCS(=O)(=O)c1ccc2c(c1)oc(=O)n2C	.	.	/	/	.	.
Cc1ccc(S(=O)(=O)CC2CSc3nc4ccccc4n32)cc1 (configuration not stated)	0.52µM	0.73µM	?	.	.	.
COc1ccc(NC(=O)CCN2C(=O)C3C4CCC(C4)C3C2=O)cc1 (configuration not stated)	.	.	?	.	?	.
N#CC1=C(N)Oc2cc(O)ccc2C1c1cccnc1 (configuration not stated)	?	?	.	.	.	.
CSc1ccccc1NC(=O)CN(c1ccccc1Br)S(C)(=O)=O	15µM	.	.	.	.	.
COc1ccc(CCCNC(=O)C2Cc3c(-c4cccc(NC(C)=O)c4)ccnc3O2)cc1 (configuration not stated)	?	6.5µM	?	?	.	?
COC(=O)c1cccc(NC(=O)/C=C/c2ccc3c(c2)OCO3)c1	?	5.8µM	?	?	.	?
c1ccc2cc(CNCc3cccc4ccccc34)ccc2c1	.	.	23µM	?	.	.
COC(=O)c1cc(NC(=O)c2cc3sccc3n2Cc2ccc(Cl)cc2)cc(C(=O)OC)c1	.	.	/	/	.	.
CCOC(=O)c1sc2ncn(CC(=O)Nc3ccc(N(C)C)cc3)c(=O)c2c1C	?	.	/	/	.	.
Cc1cc(C(=O)N2CCN(c3cccc(Cl)c3)CC2)c(C)o1	.	23.1µM	16.4µM	?	.	.
CC(=O)Nc1ccc(C(=O)CSc2cc(C)c3cccc(C)c3n2)cc1	13µM	?	.	.	?	.
O=c1[nH]c(-c2ccc(C(F)(F)F)cc2)nc2c1CSCC2	/	/	/	/	/	.
SMILES	KB-V1 MDR tox	KB-3-1 tox	HT1080 IDH1KD tx	HT1080NT lethal	S2 tox	ATXN2 expr inh
O=C1NC(=Nc2ccccc2)S/C1=C\c1cccs1	.	.	.	.	.	.
Cn1c(SCc2cccc([N+](=O)[O-])c2)nc2c(c1=O)SCC2	4.1µM	?	?	.	?	.[11.3 µM]
CCC(C(=O)Nc1ccccc1OC)n1nc(C)c2sc3ccccc3c2c1=O (configuration not stated)	.	.	/	/	/	/
Cc1ccc(CNc2ncnc3sc(C(=O)N4CCCCC4c4cccnc4)c(C)c23)o1 (configuration not stated)	/	/	/	/	.	/
C#CCOc1ccc(C2C3=C(COC3=O)Nc3cc4c(cc32)OCO4)cc1OC (configuration not stated)	4.61µM	?	0.092µM	0.0461µM	.	.
Cc1cccc(CN2C[C@H](Sc3ccccn3)C[C@H]2C(=O)Nc2ccc3sc(C)nc3c2)c1	/	/	/	/	.	/
CC[C@]12c3[nH]c4cc(CCC(=O)N(C)C)ccc4c3CCN1C(=O)[C@@H](CC(=O)NC/C=C(\C)CCC=C(C)C)C[C@@H]2C(=O)N1CCN(C(=O)c2ccco2)CC1	.	?	21µM	?	?	?
CCNC(=O)C1(C)CCN(Cc2ccccc2C#N)C1 (configuration not stated)	.	.	.	.	.	.
Cc1cccc(/C=N/NC(=O)c2c(-c3ccccc3)noc2C)c1O	.	?	?	?	.	3.5µM
CCCCn1c(=O)[nH]c(=O)c2c1nc(COC(=O)c1c(C)noc1C)n2CCC	4.1µM	.	.	.	.	.
Cn1c2ccccc2c(=O)c2c(=O)n(C3CCCCCC3)c(C3CCCCC3)nc21	?	?	.	.	/	.
O=C(NCCN1CCN(c2ccccc2)CC1)Nc1cccc(Cl)c1	.	.	18µM	21µM	.	.
COc1cccc(C2CNC3(CCCC(C)C3)c3[nH]c4ccccc4c32)c1OC (configuration not stated)	?	.	?	?	11µM	/
Cn1c2ccccc2c(=O)c2c(=O)n(C3CCCCC3)c(-c3cccs3)nc21	12µM	?	.	.	.	?
CCOC(=O)C1(Cc2ccc(Cl)cc2)CCN(Cc2cnc(N)nc2)CC1	.	.	.	.	.	.
COc1cccc(C(=O)c2cn(CC(=O)Nc3cccc(C(F)(F)F)c3)c3nc(C)ccc3c2=O)c1	.	?	/	/	?	.
CCOC(=O)c1nn(-c2ccccc2C)c2nc(-c3ccc(C)cc3)c(C#N)c(=O)n12	.	.	.	.	.	.
C=CCn1c(CCn2c3ccccc3c3ccccc32)n[nH]c1=S	?	.	.	.	.	.
CCOc1cc(/C=C/c2nc3cc(C)c(C)cc3s2)ccc1OCC(=O)N1CCOCC1	10.3µM	.	.	.	.	.
